From PubChem BioAssay
Only some compounds are listed: those with a hit (about 4.2% of all), similar ones and a draw of the others.
V-ATPase pH: regulators of yeast V-ATPase proton transport | S. cerevisiae, pHLuorin cytosolic pH fluorescence | response, % at 10 µM | 350,000 compounds, 0.37% hits; in the data active = response mostly above about 7.3%, no sharp cut-off; inactive = mostly below about 5.4%; note: actives read high
tim10-1 inh: growth inhibitors of tim10-1 mutant yeast; 330,000 compounds, 2.2% hits; inhibition, % at 20 µM; AID 463190; S. cerevisiae tim10-1 ts strain growth, BacTiter-Glo, 24 h;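 active = inhibition of at least 40%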;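 note: mutant grown at 25 °C; 0% = DMSO wells with yeast and 100% = wells holding no yeast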
tim23-1 inh: tim23-1 yeast growth inhibition | S. cerevisiae tim23-1 growth, BacTiter-Glo luminescence, 24 h | 330,000 compounds, 1.3% hits | inhibition, % at 20 µM;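 active = growth inhibition of the mutant yeast at or above 50%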;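 note: temperature-sensitive mutant grown at 25 °C; plate controls were DMSO-treated mutant yeast for no effect and medium wells lacking yeast for full effect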
TIM10 inh: inhibits growth of TIM10 yeast strain. AID 463195. inhibition, % at 10 µM. 330,000 compounds, 1.4% hits. S. cerevisiae TIM10 strain growth, BacTiter-Glo luminescence, 24 h;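 active = inhibition of 40% or more at the single tested concentration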;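 note: wild-type TIM10 isogenic control strain grown at permissive 25 °C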
NALP3 yeast inh: inhibitors of NALP3 inflammasome in yeast; Yeast reconstituted NLRP3/ASC/caspase-1, beta-gal luminescence, 24 h; inhibition, % at 10 µM; 330,000 compounds, 0.39% hits; AID 2825;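 active = inhibition of 50% or more; inactive = inhibition below 50%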;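 note: plate controls were induced DMSO wells for no effect and uninduced yeast grown without galactose for full effect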
NALP1 inh: NALP1 inhibition | 280,000 compounds, 0.61% hits | S. cerevisiae NALP1/ASC/caspase-1 growth, X-gal OD620, 72 h | inhibition, % at 10 µM; in the data active = inhibition mostly above about 24%, no sharp cut-off; inactive = mostly below about 32%
V-ATPase pH SP: yeast V-ATPase proton transport regulation; response, % at 10 µM; S. cerevisiae pHLuorin cytosolic pH; 980 compounds, 2% hits; shares compounds with V-ATPase pH; AID 602197; in the data active = response above about 24%;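 note: plate controls were vehicle wells for no effect and positive control wells for full effect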
An asterisk follows results filed as active; · = not tested or not shown.

SMILES	V-ATPase pH	tim10-1 inh	tim23-1 inh	TIM10 inh	NALP3 yeast inh	NALP1 inh	V-ATPase pH SP
COCCN(Cc1ccccc1)C(=O)c1c(C)nn(-c2ccccc2)c1C	9.2*	14.8	30.2	24.7	5.5	6.1	-0.2
COc1cc2c(=O)c(-c3ccc(O)cc3)coc2cc1OC1OC(CO)C(O)C(O)C1O (stereo not drawn)	9.6*	2.6	7.5	10.0	2.9	20.0	4.5
COCCN(C(=O)CCSc1ccc(F)cc1)c1c(N)n(Cc2ccccc2)c(=O)[nH]c1=O	7.9	-2.5	-0.8	4.3	18.4	·	·
CC(/C=C1\SC(=S)N(NS(=O)(=O)c2ccccc2)C1=O)=C\c1ccccc1	1.4	2.1	41.0	2.6	-0.6	10.6	·
CC(=O)Nc1nc(N2C(=O)c3ccccc3C2=O)n(-c2ccccc2)n1	7.0*	16.9	20.8	0.7	-18.3	23.7	-0.9
CC1CCc2c(cnc3ncnn23)C1 (stereo not drawn)	-2.5	-6.1	8.3	-8.6	6.2	·	·
COc1ccc(NC(=O)C[C@H]2C(=O)N(c3ccc(Br)cc3)C[C@@H]2CSC)cc1	-2.7	·	·	·	·	·	·
CCc1ccc2oc(-c3cc(N)ccc3O)nc2c1	-0.9	14.0	6.6	24.5	18.3	1.7	·
c1ccc(COCCCn2cc(-c3ccccc3)nn2)cc1	10.4*	0.1	-3.0	-4.1	25.2	17.1	-2.3
O=C1c2ccccc2C(=O)c2c1cccc2-n1nnc2ccccc21	0.3	-18.6	1.3	-2.9	14.5	·	·
O=C(Cc1ccc([N+](=O)[O-])cc1)N1CCCCCC1	1.2	1.1	10.4	-3.4	-3.3	4.8	·
Cc1cc(Sc2ccc([N+](=O)[O-])cn2)ccc1Br	-2.1	-14.6	-3.4	-6.5	39.1	·	·
CSCC[C@H](NC(=O)OC(C)(C)C)C(=O)N1CCC(C(=O)N[C@@H](C)C(=O)NCc2ccc(F)cc2)CC1	-3.3	5.3	10.2	-2.6	-7.5	9.7	·
c1ccc(Cc2nnc3sc(-c4ccccn4)nn23)cc1	11.2*	29.0	9.4	-8.9	26.2	29.3	-2.2
CC(=O)c1sc(=S)n(-c2ccc(Cl)cc2)c1C	0.2	26.0	18.3	11.1	-7.8	-2.3	4.1
CC(C)(C)c1nnc(NS(=O)(=O)c2cc(Cl)ccc2Cl)s1	-0.1	-12.2	-1.7	-0.4	8.8	0.8	·
C=CC[C@@H](CC(=O)N(CCO)Cc1ccccc1)C(=O)N[C@@H](C)COC(=O)[C@@H](CC=C)CC(=O)OC(C)(C)C	13.6*	3.5	1.5	2.7	9.5	·	4.7
COc1ccccc1N1CCN(C2CCCN(S(=O)(=O)c3ccc(C)cc3)C2)CC1 (stereo not drawn)	10.3*	8.3	12.0	1.9	10.0	22.6	2.4
CCOC(=O)N=Nc1c(O)n(CC(=O)OC)c2ccccc12	5.4	8.0	0.8	3.2	26.5	16.4	1.9
Cc1ccsc1/C=N\NC(=O)CC(=O)NCc1ccccc1	3.5	-2.3	-0.3	-6.4	19.9	4.7	·
CCNC(=S)N/N=C/c1cccc(/C=N/NC(=S)NCC)c1	-1.5	-18.1	-7.7	-1.6	11.5	5.4	·
Cc1ccc(/C=N/n2c(-c3ccccc3)n[nH]c2=S)cc1	1.9	-4.3	11.4	-9.3	41.3	0.9	·
CCN(CC)C(=O)CSc1nnc(-c2ccccc2)o1	-0.7	-6.8	8.1	0.3	13.3	6.1	1.7
O=C1NC2=C(C(=O)OC2)C(c2ccc(OC(F)(F)F)cc2)N1 (stereo not drawn)	5.0	6.9	-0.8	-22.5	7.6	·	·
COc1ccc(-c2cc(C(F)(F)F)nc(N3CCOCC3)n2)cc1	-4.8	-9.2	-19.6	-16.8	7.2	2.5	·
SMILES	V-ATPase pH	tim10-1 inh	tim23-1 inh	TIM10 inh	NALP3 yeast inh	NALP1 inh	V-ATPase pH SP
CC(=O)Nc1ccc(S(=O)(=O)NNC(=O)COc2ccc(C)cc2)cc1	1.2	-8.8	7.6	-4.9	-0.2	11.7	·
Cc1cc(C)c2sc(N(CCN(C)C)C(=O)CCS(=O)(=O)c3ccccc3)nc2c1	1.3	28.4	13.1	13.2	11.2	7.1	·
Cc1c(C)n2c3c(cccc13)CC2	6.0*	6.8	8.6	-8.4	18.7	13.0	0.9
C[C@H](CO)N1C[C@H](C)[C@@H](CN(C)S(=O)(=O)c2ccc(F)cc2)Oc2c(NC(=O)NC3CCCCC3)cccc2C1=O	12.9*	-2.4	1.9	3.9	4.2	·	-0.3
Cc1ccc(/C=C/c2onc(C)c2S(=O)(=O)N2CCC(C(=O)N3CCCCC3)CC2)cc1	1.5	-10.7	-12.9	-64.0	37.4	22.1	·
O=C(c1cccnc1)N1CCN(Cc2ccc3ccccc3c2)CC1	10.0*	1.4	10.0	5.6	10.0	12.9	-0.1
CCC(C)(C)NC(=O)CN(CCc1cccc(C)c1)C(=O)c1csnn1	-1.0	0.6	20.4	3.8	5.1	15.4	·
CC(CN1CCOCC1)OC(=O)Cc1ccc(Cl)cc1 (stereo not drawn)	11.5*	10.3	-0.9	7.6	7.7	-5.0	2.3
COCCN(CCOC)c1nc(-c2ccc(C)cc2)nc2ccccc12	-1.0	24.3	35.0	-1.5	32.4	17.6	·
C1=Cc2ccccc2Nc2ccccc21	11.8*	-16.4	17.1	-13.3	39.7	23.9	0.9
O=C(NC1=NCCS1)c1cccc(F)c1	-2.5	8.0	14.3	11.0	-7.4	·	-1.7
Cc1ccc(Nc2nc3ccccc3c(=O)[nH]2)cc1C	11.2*	14.5	5.7	22.4	23.5	-2.3	-0.7
CC1Cc2ccccc2N1S(=O)(=O)c1cccc(C(=O)NCCCn2ccnc2)c1 (stereo not drawn)	10.1*	-1.1	0.5	-27.1	0.1	24.8	-0.7
O=C(NN=Cc1ccccc1OC(F)F)c1ccc(NS(=O)(=O)c2cccs2)cc1	1.8	-24.3	-11.8	0.7	4.4	·	·
O=C(NCCc1cccs1)c1ccc(Cl)c(Cl)c1	8.8*	22.7	-0.2	0.0	17.6	0.6	1.0
Cc1ccc(-c2nnc(NCc3ccccc3)c3ccccc23)cc1	7.3	21.6	24.9	29.5	13.5	-4.9	·
O=C(CN1CCCCC1)N1CCCc2c1c(=O)oc1ccc(OCc3ccccc3)cc21	-0.8	31.7	11.4	20.4	6.3	-50.9	·
COc1ccc(Nc2nccc(OC)c2C#N)cc1	-1.2	6.0	7.7	11.3	8.1	0.2	·
CCOc1ccc(NC(=O)CSc2nc(N3CCOCC3)nc(N3CCOCC3)n2)cc1	8.7*	9.9	14.3	14.4	8.7	13.2	0.6
CCNC(=O)/C(C#N)=C/c1c(N2CCN(c3ccc(OC)cc3)CC2)nc2c(C)cccn2c1=O	14.1*	36.7	29.6	6.5	13.4	17.4	1.0
COCCNC(=O)c1ccccc1NC(=O)c1ccc(OC)c(OC)c1	10.6*	8.1	7.4	8.5	12.4	28.1	2.2
CN(C)c1ccc(C(=O)n2nnc3ccccc32)cc1	-9.7	24.8	36.7	39.3	4.3	41.0	·
Nc1nc(NCc2ccco2)nc(N2CCCCCC2)c1[N+](=O)[O-]	22.6*	4.0	33.5	18.5	46.7	46.5	1.2
